# From PubChem BioAssay (NCI)
# This is part of a sample that, as a whole, favours compounds with a hit. Of some 83,000 tested, about 20% had one in any assay.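 A percent growth of 40 corresponds to 60% growth inhibition; 0 means no net growth; -100 means all cells died. Active threshold: below 10.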 Values without a mark were called inactive. Active and inactive are the calls of the source.
# Tested on: HOP-92 NSCLC
# Test: NCI-60 one-dose screen, 48 h (100 = growth as untreated, 0 = no growth, -100 = all killed)
# Settings: 10 µM unless noted
row,SMILES,growth
1,Nc1cc2nc3ccccc3sc-2cc1=O,101%
2,COc1ccc(C(=O)/C=C/c2c(Cl)c3c(c(OC)c2Cl)OCC(=O)N3)cc1,74.5%
3,COc1cc(NCCCCN=C(N)NC(N)=NC(C)C)c2ncccc2c1,33.7%
4,CC/C=C\C[C@H](F)C/C=C1/C(=O)C=C[C@@H]1C/C=C\CCCC(=O)OC,68.9%
5,C=C(CN1CCN(c2cccc(C(F)(F)F)n2)CC1)c1ccc(C(=O)Nc2ccccc2N)cc1,-12.1% (active)
6,Cn1cc(-c2csc(-c3cn(C)c4ncccc34)n2)c2ccccc21,66.1%
7,COc1ccc2nc3cc(Cl)ccc3c(N3CCN(c4nccc(Nc5ccc(Cl)cc5)n4)CC3)c2c1,34.8%
8,CCN(CC)CCCC(C)N/C(=C1\C(=O)NC(=O)\C1=C(/NC(C)CCCN(CC)CC)c1cccc(OC)c1)c1cccc(OC)c1 (stereo not drawn),-1.22% (active)
9,CC(=O)C1=C(O)C=C2Oc3c(C(=O)/C=C/c4ccccc4)c(O)c(C)c(O)c3[C@]2(C)C1=O,15.5%
10,O=C1/C(=C/c2ccc(Cl)c(Cl)c2)CN(C(=O)CCN2CCC(=NO)CC2)C/C1=C\c1ccc(Cl)c(Cl)c1,-53.2% (active)
11,CCOC(=O)/C=C/C(=O)[C@H](CC(C)C)NC(=O)[C@H](Cc1ccccc1)NC(=O)OCc1ccccc1,79.7%
12,Cc1cc2cc3cc(C)c(N(C)C)cc3[n+](C)c2cc1N(C)C,-34.6% (active)
13,COC(=O)[C@@H]1CC[C@]2(C)[C@H](CC[C@@H]3O[C@@]32C)[C@@]1(C)CC(=O)c1ccoc1,93.3%
14,O=C(O)c1ccccc1Nc1cccc(S(F)(F)(F)(F)F)c1,96.1%
15,COc1ccc(C2c3ccc4ccccc4c3Oc3ncnc(N)c32)cc1 (stereo not drawn),70.4%
16,CN1CCN(Cc2ccc(NC(=O)c3cncc(C#Cc4cnc(N)c5cccnc45)c3)cc2C(F)(F)F)CC1,-26.2% (active)
17,COc1ccc(OCC(=O)Nc2ccc(-c3nc4ccccc4s3)cc2C)cc1,68.4%
18,Oc1ccc2c(=S)cc(-c3ccc(Br)cc3)oc2c1O,-18.9% (active)
19,O=C1CC(c2nc3ccccc3s2)CN1C1CCCCC1 (stereo not drawn),84.9%

row,SMILES,growth
1,COc1cccc(-n2cc(-c3nc(Nc4cc(C)[nH]n4)c4ccccc4n3)nn2)c1,35.8%
2,CCN(CC)CC#CCOC(=O)[C@]1(C)CCC[C@@]2(C)[C@H]1CC(C=O)=C1C=C(C(C)C)CC[C@@H]12,44.8%
3,CC(=O)Nc1ccc2c(c1)c(NC(C)=O)nn2C(=O)Nc1ccc(Cc2ccccc2)cc1,-42.8% (active)
4,Cc1cc(Nc2nc(N3CCNCC3)nc3ccccc23)n[nH]1,80.2%
5,COC(=S)SCN(CSC(=S)OC)c1ccc(Cl)cc1,74.7%
6,CCN(CC)CCC(=O)Nc1ccc(Cn2nnc3c2C(=O)c2nnn(Cc4ccc(NC(=O)CCN(CC)CC)cc4)c2C3=O)cc1,-44.3% (active)
7,O=C(CCCCN1CCOCC1)Nc1ccc(Cn2nnc3c2C(=O)c2nnn(Cc4ccc(NC(=O)CCCCN5CCOCC5)cc4)c2C3=O)cc1,-40.3% (active)
8,COc1ccc(C(=O)c2sc3nc(-c4ccccc4OC)ccc3c2N)cc1OC,56.4%
9,O=C1C[C@H](N2C(=O)c3ccccc3S2(=O)=O)C2CO[C@@H]1O2,98.4%
10,CC(=O)C1=C(O)C=C2Oc3c(C(=O)/C=C/c4cc(C(F)(F)F)cc(C(F)(F)F)c4)c(O)c(C)c(O)c3[C@]2(C)C1=O,-41.2% (active)
11,CCN(CC)c1ccc(/C=C/C2=[N+](C)c3ccccc3C2(C)C)cc1,-10.7% (active)
12,c1ccc2c(Nc3cccc4ccccc34)cccc2c1,28.1%
13,CCCCCCCCCCCCCC(=O)C(C)N (stereo not drawn),8.22% (active)
14,CCOC(=O)C(CC)n1c(=O)c2cc(OC)c(OC)cc2c2cnc3[nH]ccc3c21 (stereo not drawn),42.5%
15,O=C1C2CC=CCC2C(=O)N1CNc1ccc(Cl)cc1 (stereo not drawn),62.9%
16,Cc1ccc(SCN2CCN(c3cccc(Cl)c3)CC2)cc1,89.7%
17,Cc1nc2nc(N)nc(N)c2nc1C,87.3%
18,CSc1[nH]c2ncnc(N)c2c1C#N,118%
19,O=C(CN1CCOCC1)Nc1ccc(Cn2nnc3c2C(=O)c2nnn(Cc4ccc(NC(=O)CN5CCOCC5)cc4)c2C3=O)cc1,-36.9% (active)
